From article PMC8222333, “AsCas12a ultra nuclease facilitates the rapid generation of therapeutic cell medicines” come the findings set out here.

Numbering of substitutions follows the chain as printed.

The labels stand for the following.
B1: TTAG (dsDNA)
DNA 1: GCTATCTAGTGCTCAGTACGCACTGTTAGAGGAAACTTCTGGCAGGACCAGGTCATGAGATCGGAAGAGCACACGTCTGAACTCCAGTCA
DNA 2: TGACTGGAGTTCAGACGTGTGCTCTTCCGATCTCATGACCTGGTCCTGCCAGAAGTTTCCTCTAACAGTGCGTACTGAGCACTAGATAGC
RNA: AAUUUCUACUCUUGUAGAUAGGAAACUUCUGGCAGGACC
B2: ACAT (dsDNA)
DNA 1: B1 DNA 1 with T26A, T27C, G29T
DNA 2: B1 DNA 2 with C62A, A64G, A65T
RNA: B1 RNA
B3: AATG (dsDNA)
DNA 1: B1 DNA 1 with T26A, T27A, A28T
DNA 2: B1 DNA 2 with T63A, A64T, A65T
RNA: B1 RNA
B4: AGGG (dsDNA)
DNA 1: B1 DNA 1 with T26A, T27G, A28G
DNA 2: B1 DNA 2 with T63C, A64C, A65T
RNA: B1 RNA
B5: TTCG (dsDNA)
DNA 1: B1 DNA 1 with A28C
DNA 2: B1 DNA 2 with T63G
RNA: B1 RNA
B6: ATCA (dsDNA)
DNA 1: B1 DNA 1 with T26A, A28C, G29A
DNA 2: B1 DNA 2 with C62T, T63G, A65T
RNA: B1 RNA
B7: TTGT (dsDNA)
DNA 1: B1 DNA 1 with A28G, G29T
DNA 2: B1 DNA 2 with C62A, T63C
RNA: B1 RNA
B8: ATCT (dsDNA)
DNA 1: B1 DNA 1 with T26A, A28C, G29T
DNA 2: B1 DNA 2 with C62A, T63G, A65T
RNA: B1 RNA
B9: AAAT (dsDNA)
DNA 1: B1 DNA 1 with T26A, T27A, G29T
DNA 2: B1 DNA 2 with C62A, A64T, A65T
RNA: B1 RNA
B10: ACCA (dsDNA)
DNA 1: B1 DNA 1 with T26A, T27C, A28C, G29A
DNA 2: B1 DNA 2 with C62T, T63G, A64G, A65T
RNA: B1 RNA
B11: ACCT (dsDNA)
DNA 1: B1 DNA 1 with T26A, T27C, A28C, G29T
DNA 2: B1 DNA 2 with C62A, T63G, A64G, A65T
RNA: B1 RNA
B12: TTAT (dsDNA)
DNA 1: B1 DNA 1 with G29T
DNA 2: B1 DNA 2 with C62A
RNA: B1 RNA
B13: TTGG (dsDNA)
DNA 1: B1 DNA 1 with A28G
DNA 2: B1 DNA 2 with T63C
RNA: B1 RNA
B14: ATAG (dsDNA)
DNA 1: B1 DNA 1 with T26A
DNA 2: B1 DNA 2 with A65T
RNA: B1 RNA
B15: ATAT (dsDNA)
DNA 1: B1 DNA 1 with T26A, G29T
DNA 2: B1 DNA 2 with C62A, A65T
RNA: B1 RNA

One assay deals with dAsCas12a Ultra (Acidaminococcus sp., UniProt U2UMQ6 1-1307, M537R;F870L;D908A;E993A;D1235A). In words: Spec-seq (native PAGE EMSA with sequencing of bound and unbound); 25 mM Tris-HCl pH 7.4, 150 mM KCl, 5 mM MgCl2, 10% glycerol, 1 mM DTT, 40 ng/uL salmon sperm DNA; 400 nM Cas12a, 480 nM crRNA, 50 nM library, 37 C 1 h; native PAGE at room temperature; high values mean tight binding. To be noted: protein: recombinant. Background: A gel shift assay detects complexes by their altered migration in electrophoresis.
In the case of B1, the binding signal was -8.15 lnKA.

Turning to B5, the binding signal was -6.85 lnKA.

Take B7: the binding signal is -7.79 lnKA.

B12: the binding signal is -8.23 lnKA.

Consider B13, for which the binding signal is -7.84 lnKA.

Another assay has as its target dAsCas12a E174R (Acidaminococcus sp., UniProt U2UMQ6 1-1307, E174R;D908A;E993A;D1235A). The description is as above. To be noted: protein: recombinant.
B1: the binding signal was -8.42 lnKA.

Regarding B2, the binding signal was -8.97 lnKA.

B3: the binding signal is -8.3 lnKA.

In the case of B4, the binding signal is -8.84 lnKA.

B5: the binding signal is -7.11 lnKA.

For the molecule B6, the binding signal is -8.4 lnKA.

Turning to B7, the binding signal is -7.77 lnKA.

For B8, the binding signal was -8.78 lnKA.

Take B9: the binding signal was -8.92 lnKA.

Consider B10, for which the binding signal was -8.92 lnKA.

On to B11, for which the binding signal was -8.9 lnKA.

With B12, the binding signal was -8.07 lnKA.

Turning to B13, the binding signal was -8.2 lnKA.

Take B14: the binding signal was -8.88 lnKA.

As for B15, the binding signal is -8.59 lnKA.

In the next assay the target is dAsCas12a S542R (Acidaminococcus sp., UniProt U2UMQ6 1-1307, S542R;D908A;E993A;D1235A). The assay is described as above. To be noted: protein: recombinant.
For the molecule B1, the binding signal was -7.46 lnKA.

With B2, the binding signal is -8.62 lnKA.

For B3, the binding signal is -8.21 lnKA.

As for B4, the binding signal was -8.44 lnKA.

B5: the binding signal is -3.01 lnKA.

Take B6: the binding signal was -5.58 lnKA.

B7: the binding signal was -7.47 lnKA.

For the molecule B8, the binding signal was -7.09 lnKA.

B9: the binding signal was -8.45 lnKA.

Turning to B10, the binding signal was -6.94 lnKA.

For B11, the binding signal is -7.8 lnKA.

For the molecule B12, the binding signal is -7.55 lnKA.

With B13, the binding signal was -7.64 lnKA.

B14: the binding signal is -8.31 lnKA.

As for B15, the binding signal is -8.38 lnKA.

The next assay addresses d-enCas12a (Acidaminococcus sp., UniProt U2UMQ6 1-1307, E174R;S542R;K548R;D908A;E993A;D1235A). The description is as above. The note with it: protein: recombinant.
With B1, the binding signal is -4.03 lnKA.

As for B2, the binding signal is -5.81 lnKA.

In the case of B3, the binding signal is -3.79 lnKA.

With B4, the binding signal is -5.86 lnKA.

Take B5: the binding signal is -1.14 lnKA.

In the case of B6, the binding signal was -1.74 lnKA.

With B7, the binding signal is -4.47 lnKA.

On to B8, for which the binding signal was -3.06 lnKA.

As for B9, the binding signal was -5.69 lnKA.

As for B10, the binding signal was -4.21 lnKA.

Consider B11, for which the binding signal was -5.41 lnKA.

Turning to B12, the binding signal is -4.53 lnKA.

For B13, the binding signal is -5.22 lnKA.

In the case of B14, the binding signal was -5.6 lnKA.

As to B15, the binding signal is -5.63 lnKA.

The next assay addresses d-enCas12a-Ultra (Acidaminococcus sp., UniProt U2UMQ6 1-1307, E174R;S542R;K548R;M537R;F870L;D908A;E993A;D1235A). Described as above. The note with it: protein: recombinant.
In the case of B1, the binding signal is -1.65 lnKA.

Regarding B2, the binding signal was -3.49 lnKA.

As to B3, the binding signal is -1.81 lnKA.

For the molecule B4, the binding signal was -3.51 lnKA.

Regarding B5, the binding signal was -0.323 lnKA.

As for B6, the binding signal is -0.402 lnKA.

For B7, the binding signal is -1.69 lnKA.

For B8, the binding signal is -0.664 lnKA.

Turning to B9, the binding signal is -3.07 lnKA.

For B10, the binding signal was -0.992 lnKA.

For B11, the binding signal is -2.23 lnKA.

B12: the binding signal was -2.12 lnKA.

As for B13, the binding signal was -2.4 lnKA.

B14: the binding signal was -3.31 lnKA.

B15: the binding signal is -3.33 lnKA.

A further assay concerns the target dAsCas12a K548R (Acidaminococcus sp., UniProt U2UMQ6 1-1307, K548R;D908A;E993A;D1235A). Described as above. The note with it: protein: recombinant.
With B5, the binding signal is -8.63 lnKA.
